# PubChem BioAssay (NCATS)
# Where “and” joins values, the source holds several entries; their conditions need not be identical. Equal values may be shown once. Inconclusive results are not listed. A number with no mark means an inactive call. The call rests on the fitted dose curve; in most records, active means well fitted activation curve with a large enough effect in the signal ratio; inconclusive means small, poorly fitted or top-dose-only effect, or a change in a side signal; inactive means flat fitted curve, though single readings scatter; the % refers to the signal ratio.
# Test: qHTS assay for small molecule activators of the nuclear factor-kappa B (NF-kB) signaling pathway (AID 651749); further: series mostly up to about 77 µM; % of control where 0% means no effect
# Details: NF-kB-bla ME-180 cells, beta-lactamase FRET ratio, 16 h; active compounds read high
# From the text: National Center for Advancing Translational Sciences [NCATS] NIH Chemical Genomics Center [NCGC] U.S. Environmental Protection Agency [EPA] National Institutes of Environmental Health Sciences [NIEHS] National Toxicology Program [NTP] Assay Overview: Transcription factors and their stimulated target gene expression play pivotal roles across many cellular processes including responses to environmental stimuli. Proper regulation of associated pathways is critical to maintain cell health and function. Constitutive activation of transcription factor pathways has been implicated in tumors as it may block cellular functions such as apoptosis and lead to invasion and metastasis. One important transcription factor that stimulates gene expression in response to cytokines, UV radiation, and other stimuli is nuclear factor-kappa B (NF-kB). To measure activation of the NF-kB pathway, the NF-kB-bla ME-180 cell line stably expressed beta-lactamase reporter gene under the regulation of a NF-kB response element was obtained from Invitrogen. This assay allows measurement of the NF-kB pathway activity induced by compounds in a ME-180 cell line. This system quantitates NF-kB activity using a FRET-based assay system where beta-lactamase expression disrupts FRET, allowing for fluorescent measurement of activity.
# Assay Protocol Summary: For toxicology screening, 2,000 cells in 5 uL/well were dispensed into black, clear-bottom 1536-well plates using a Multidrop Combi (Thermo Scientific) dispenser. Following transfer of 23 nL compound or DMSO vehicle by a pin tool, the plates were incubated 16 hr at 37C and 5% CO2.
row,SMILES,activation
1,O=NN1CCCCC1,-0.849%
2,CN(C)C(=O)Nc1ccc(Cl)cc1,2.75% and -0.215%
3,S=C1NCCN1,0.43% and 0.618%
4,O=C(O)C(Cl)Br (stereo not given),0.434%
5,CCOP(=S)(OCC)SCCSCC,-0.799% and -0.139%
6,O=[N+]([O-])c1cccc2c([N+](=O)[O-])cccc12,0.0339%
7,CCN(N=O)C(N)=O,-1.14%
8,CC(C)(COCC1CO1)COCC1CO1 (stereo not given),0.814%
9,CCCCCC[N+](=O)[O-],1.69%
10,Cc1coc2c1CCC(C)C2 (stereo not given),-0.0074%
11,ClC(Cl)C(Cl)Cl,-0.991%
12,Oc1c(Cl)cccc1Cl,-0.406%
13,Oc1cc(Cl)ccc1Cl,-0.753% and -0.792%
14,O=[N+]([O-])CCO,-0.859%
15,ClCc1ccccc1,-0.661%
16,CC[N+](=O)[O-],1.19%
17,NC1CCC(CC2CCC(N)CC2)CC1 (stereo not given),-0.779% and -0.659%
18,BrCC(Br)(Br)Br,0.84%
19,Cc1ccc(N)c(N)c1,-0.795%
20,CC(C)(OOC(C)(C)c1ccccc1)c1ccccc1,0.182% and -0.836%

row,SMILES,activation
1,Clc1cccc2ccccc12,0.856%
2,CN(C)c1ccc(N(C)C)cc1,0.946%
3,C=CCO,0.305%
4,c1ccc2c(c1)CCNC2,0.526%
5,CCOP(=S)(OCC)Oc1nc(Cl)c(Cl)cc1Cl,-1.28% [middle of 4 runs]
6,Clc1ccc(C(Cl)(Cl)Cl)c(Cl)c1,-0.477%
7,CCCCCCCCCCCOC(=O)c1ccccc1C(=O)OCCCCCCCCCCC,-0.4%
8,ClC(Cl)c1ccccc1,-0.312%
9,CN(C)N=O,-0.838%
10,Cc1cc(N=Nc2ccccc2C)ccc1N,-0.0756% and -0.721%
11,C=CC(=O)OC,-0.11%
12,C=CC(=O)OCC(CC)CCCC (stereo not given),-0.0286% and 0.831%
13,C/C=C/CC#N,1.19%
14,Nc1c(Cl)cc([N+](=O)[O-])cc1Cl,0.598% and -4.6%
15,O=[N+]([O-])/C=C/c1ccccc1,-0.835%
16,Oc1cc(Cl)cc(Cl)c1,0.715%
17,C=C(Cl)CCl,0.174%
18,C=C(Cl)CSC(=S)N(CC)CC,-0.634%
19,Cc1ccc(N)cc1Cl,-0.096%
20,CC(C)(C)C(O)(CCc1ccc(Cl)cc1)Cn1cncn1 (stereo not given),-0.348% and -1.3%
